# From PubChem BioAssay (NCI)
# Compounds without any hit were thinned out: in the full panel of roughly 83,000, 20% have a hit.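 Plates (96-well) were seeded with cells, treated with compound at one concentration, and incubated for 48 hours before percent growth was determined.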 Values without a mark were called inactive. Calls of active or inactive are those of the source.
# Test system: OVCAR-3 ovarian
# Experiment: NCI-60 one-dose screen, 48 h (100 = growth as untreated, 0 = no growth, -100 = all killed)
# Conditions: 10 µM
# Protocol: Growth inhibition of the OVCAR-3 human tumor cell line is measured as a screen for anti-cancer activity. Cells are grown in 96 well plates and exposed to the test compound for 48 hours. Compounds are tested at a single concentration, which is 10^-5 M for most compounds. The reported endpoint is percent growth (GI% or GIPRCNT), where numbers from 0 - 100% represent growth inhibition, and numbers from -100% - 0 represent cell death. For example, a value of 40 represents 60% growth inhibition. A value of 0 means no net growth occurred over the course of the experiment. A value of -40 indicates 40% of cells at the beginning of the experiment died by the end of the experiment. A value of -100 means all cells are dead at the end of the experiment.
# NCI-60 Human Tumor Cell Lines Screen was performed using the standard one-dose NCI protocol, which is described in more detail at https://dtp.cancer.gov/discovery_development/nci-60/default.htm.
# Compounds with GIPRCNT values below 10 were considered active. Activity score was based on GIPRCNT using the following formula: […]
# Score is 0 for GIPRCNT values of 100 or above, 50 for GIPRCNT values of 0, and 100 for GIPRCNT values of -100.
row,SMILES,growth
1,N=C1S/C(=C/c2ccc(-c3ccc4c(c3)C(=O)NC4=O)o2)C(=O)N1c1ccc(Br)cc1,51.4%
2,COc1cc(C)ccc1Oc1nc(Nc2ccc(N3CCOCC3)cc2)ncc1NC(=O)Nc1cc(C(F)(F)F)cc(C(F)(F)F)c1,51.9%
3,CCC(C)[C@H](NC(C)=O)C(=O)N[C@@H](CCCNC(=N)N)C(=O)N[C@@H](CCCCN)C(=O)N[C@@H](CC1CCC(O)CC1)C(=O)NC(C(=O)N[C@@H](CCSC)C(=O)N[C@@H](CCCNC(=N)N)C(=O)N[C@@]1(C)CCC/C=C\CCC[C@@](C)(C(=O)NC(C(=O)N[C@@H](CCC(=O)O)C(=O)N[C@@H](CC(C)C)C(=O)N[C@H](C(=O)N[C@@H](CCC(=O)O)C(N)=O)C(C)C)[C@@H](C)O)NC(=O)[C@H](CCC(N)=O)NC(=O)[C@H](CC(C)C)NC(=O)[C@H](CC(C)C)NC1=O)[C@@H](C)O (stereo not given in full),104%
4,CC(C)Cc1ccc([C@H](C)C(=O)O)cc1,111%
5,Cc1ccc(NCCN(C)CC(C)O)c2c(=O)c3ccccc3sc12 (stereo not given),66.7%
6,CS(=O)(=O)c1nccc(-c2c(-c3cccc(OCc4ccccc4)c3)nc3sccn23)n1,89.4%
7,N#Cc1cnn(C(=O)c2nn(-c3ccc(Cl)cc3)cc2O)c1N,-0.517% (active)
8,O=C(Nc1cc([N+](=O)[O-])c2[nH]c(=O)c3ccccc3c2c1)C(F)(F)F,106%
9,CC(=O)Nc1ccc(S(=O)(=O)c2ccnc3cc(Cl)ccc23)cc1,76%
10,C=CCNCCN1C(=O)c2ccc3c4c(ccc(c24)C1=O)C(=O)N(CCNCC=C)C3=O,-22.5% (active)
11,CN1CCc2c(sc3nc4n(-c5ccc(Cl)cc5)c(=O)[nH]n4c(=O)c23)C1,106%
12,Cc1ccc(-n2nnnc2N)c(C)c1,113%
13,CC(=O)[C@@]12O[C@](C)(c3ccccc3)O[C@@H]1CC1C3CCC4=CC(=O)CC[C@]4(C)C3CC[C@@]12C (stereo not given in full),54.3%
14,Cc1ccc(NC(=S)NNC(=S)Nc2ccc(C)cc2)cc1,64.5%
15,CNC(=O)c1cc(Oc2ccc3c(c2)sc2nc(-c4ccc(NC(=O)Nc5ccc(Cl)c(C(F)(F)F)c5)cc4)cn23)ccn1,86.9%
16,CCN(CC)CCNc1ccc(C)c2sc3cc(Cl)ccc3c(=O)c12,59.1%
17,CNC(=O)c1cc(Oc2ccc3c(c2)sc2nc(-c4ccc(N)cc4)cn23)ccn1,1.42% (active)
18,Cn1cnc([N+](=O)[O-])c1/C=C1\Oc2ccc(Br)cc2C1=O,99.7%
19,CN(C)CCOc1cccc(NC2=C(Cl)C(=O)C(Nc3cccc(OCCN(C)C)c3)=C(Cl)C2=O)c1,-97.3% (active)
20,CCOC(=O)Cn1c(=O)c2sc3ncccc3c2n2nnc(-c3ccccc3)c12,120%

row,SMILES,growth
1,O=C(COc1cccc(/C=C2\CSc3ccc(Cl)cc3C2=O)c1)c1ccc(Cl)cc1,90.3%
2,O=C1NC(=O)c2c(CCCSc3nc4ccccc4c(=O)n3CCc3ccccc3)cccc21,115%
3,COc1ccc(C2CC(c3cc(OC)c(OC)c(OC)c3)=NN2)cc1 (stereo not given),35.1%
4,CCCCCC(=O)O[C@]1(C(C)=O)CCC2C3CCC4=CC(=O)CC[C@]4(C)C3CC[C@@]21C (stereo not given in full),7.34% (active)
5,COc1ccc(C2=Cn3c(CCC(=O)c4nc5ccccc5[nH]4)nnc3SC2)cc1,113%
6,O=c1oc2c(cc1-c1ccc(F)cc1)C(O)Oc1ccccc1-2 (stereo not given),80.4%
7,Clc1ccc2c(c1)C(N1CCNCC1)=Nc1ccccc1O2,46.6%
8,CCN1CC(CCN2CCOCC2)C(C(c2ccccc2)c2ccccc2)C1=O (stereo not given),112%
9,Nc1c(Br)cc(Br)c2c1[nH]c(=O)c1ccccc12,68.7%
10,CCOC(=O)C1C(C(=O)OCC)C2C(=O)C3C(C(=O)OCC)C(C(=O)OCC)C3C(=O)C12 (stereo not given),114%
11,COc1ccc(/C(C#N)=C/c2cccc(OC)c2OC)cc1,94.2%
12,CC(C)(C)c1ccc(S(=O)(=O)Oc2ccc(NC(=O)C3CCCCC3)cc2)cc1,40.7%
13,N#Cc1c(N)nc(-c2cc(F)cc(C(F)(F)F)c2)nc1-c1ccccc1F,37.5%
14,NC1=NC(c2ccccc2)C2=C(N1)/C(=C/c1ccccc1)CCC2 (stereo not given),81.6%
15,O=c1cn[nH]c2ccc(Br)cc12,105%
16,COc1cc2cc(Oc3ccc(NC(=O)c4cc(C(F)(F)F)cc(C(F)(F)F)c4)cc3)c(C)nc2cc1OC,15.2%
17,CC1C(=NC(=O)c2cnccn2)C(C)C(c2ccc(Cl)cc2)NC1c1ccncc1 (stereo not given),113%
18,O=C1/C=C/[C@@H](O)[C@@H]2C[C@@H](O)C[C@H]2/C=C/CCC[C@H](CCc2ccc(C(F)(F)F)cc2)O1,-10.4% (active)
19,COc1ccc(/C=C2\CCCC3=C2NC(N)=NC3c2ccc(OC)cc2)cc1 (stereo not given),102%
20,CCOC(=O)c1cc(C(=O)c2ccc(OC)c(OC)c2)n2ccncc12,108%
